Compounds with a hit are over-represented: about 4% of the library has one in this group of screens.
Gli-Sufu block – Gli-Sufu pathway antagonists, primary screen, luciferase luminescence, Sufu-KO-LIGHT cells, uHTS | Sufu-KO-LIGHT fibroblasts, Gli luciferase reporter luminescence | inhibition, % at 5 µM | 0.74% of 340,000 active | AID 588413, 2011;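 active = inhibition above about 55%, limit read from the data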
Mdm2-MdmX inh – inhibitors of human Mdm2-MdmX association, primary screen, cell-based, luminescence, split luciferase, SaOS-2, uHTS; Protein Mdm4 (Homo sapiens) + E3 ubiquitin-protein ligase Mdm2 (Homo sapiens), …; SaOS-2 split-luciferase Mdm2/MdmX complementation; inhibition, % at 8 µM; 3% of 330,000 active; AID 485346, 2010;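 active = inhibition of at least 50% at 8 µM in the primary screen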
Target sequence (O15151 whole entry, looked up): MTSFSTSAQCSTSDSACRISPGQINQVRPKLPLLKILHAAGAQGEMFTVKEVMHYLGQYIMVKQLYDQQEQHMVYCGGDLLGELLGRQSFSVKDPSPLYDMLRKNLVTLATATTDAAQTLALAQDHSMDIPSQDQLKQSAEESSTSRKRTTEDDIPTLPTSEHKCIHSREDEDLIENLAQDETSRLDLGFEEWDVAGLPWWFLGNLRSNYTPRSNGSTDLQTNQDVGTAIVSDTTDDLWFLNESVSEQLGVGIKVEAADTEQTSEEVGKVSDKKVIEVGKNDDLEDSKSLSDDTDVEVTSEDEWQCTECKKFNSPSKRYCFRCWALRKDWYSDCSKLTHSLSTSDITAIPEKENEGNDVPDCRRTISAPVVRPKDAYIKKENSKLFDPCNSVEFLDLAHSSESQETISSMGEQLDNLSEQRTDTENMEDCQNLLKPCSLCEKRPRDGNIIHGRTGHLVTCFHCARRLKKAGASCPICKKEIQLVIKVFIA
Target sequence (Q00987 whole entry, looked up): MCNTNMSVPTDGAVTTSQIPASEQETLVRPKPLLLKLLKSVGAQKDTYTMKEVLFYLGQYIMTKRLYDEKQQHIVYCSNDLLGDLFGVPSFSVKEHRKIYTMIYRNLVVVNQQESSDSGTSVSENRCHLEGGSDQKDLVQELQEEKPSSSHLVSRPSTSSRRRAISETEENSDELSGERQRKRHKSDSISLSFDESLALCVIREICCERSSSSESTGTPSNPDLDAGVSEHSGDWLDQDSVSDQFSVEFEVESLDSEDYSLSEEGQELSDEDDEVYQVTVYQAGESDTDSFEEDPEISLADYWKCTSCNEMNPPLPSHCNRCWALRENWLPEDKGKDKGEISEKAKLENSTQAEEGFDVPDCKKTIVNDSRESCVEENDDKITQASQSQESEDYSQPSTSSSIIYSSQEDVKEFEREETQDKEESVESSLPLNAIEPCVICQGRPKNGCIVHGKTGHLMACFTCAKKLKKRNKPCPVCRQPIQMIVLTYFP
PAX8 reporter – inhibitors of PAX8-driven TPO luciferase reporter, primary screen, RMG-I cells, single concentration; SteadyGlo, 24 h; inhibition, % at 12.6 µM; 1.2% of 360,000 active; AID 652154, 2013;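 active = mean replicate inhibition at least 60% with every replicate also reaching 60%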;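 note: luciferase light reporting Pax8 driven TPO promoter activity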
Shn3 3UTR inh – reduction of Shn3 3'UTR firefly luciferase signal, primary screen, Schnurri-3 inhibitor project, cell-based, Clone20 osteoblasts, set 2. Clone20 osteoblast Shn3 3'UTR firefly luciferase, 24 h. inhibition, % at 12.5 µM. 0.52% of 360,000 active;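 active = mean inhibition of at least 75% with every replicate also reaching 75%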
CSC inhib – cancer stem cell viability inhibitors, primary screen, luminescence. cancer stem cell-like cells viability. inhibition, % at 7.5 µM. 1.1% of 300,000 active; in the data active = inhibition above about 75%; tested in HMLE shEcad cells
Beta apoptosis – inhibitors of cytokine-induced beta cell apoptosis, primary screen, luminescence | INS-1E cytokine-induced death, ATP luminescence, 48 h; percent of positive-control rescue, neutral wells zero | AID 435005, 2010 | 0.8% of 300,000 active | protection from apoptosis, % (concentration not given with the values);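 active = Every replicate reaches about 75%, or at least half do and their mean reaches it too, limit read from the data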;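 note: higher means more ATP so stronger rescue from cytokine killing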
Mdm2 MdmX conf – Mdm2-MdmX complex disruptors, retested hits, confirmation, luminescence, single concentration; shares compounds with Mdm2-MdmX inh; Mdm2-MdmX binding, luminescent assay; inhibition, % at 8 µM; 55% of 10,000 active; in the data active = inhibition above about 40%
FLuc counter – full-length luciferase signal inhibition, confirmation, counter-screen for Mdm2/MdmX interaction inhibitor project, cell-based, single concentration, SaOS-2 | inhibition, % at 8 µM | AID 504607, 2011 | SaOS-2 full-length luciferase counterscreen, luminescence | shares compounds with Mdm2-MdmX inh | 77% of 6,200 active;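 active = mean inhibition at 8 µM reaching about 37%, which flags the compound as non-specific, limit read from the data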;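 note: p53-null SaOS-2 cells with luciferase driven by a doxycycline-inducible promoter; compound on cells about two nights before reading with doxycycline added after day one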
Hits are given with their value; i = inactive; nt = no result given.

SMILES	Gli-Sufu block	Mdm2-MdmX inh	PAX8 reporter	Shn3 3UTR inh	CSC inhib	Beta apoptosis	Mdm2 MdmX conf	others
C[C@@H]1CN([C@@H](C)CO)C(=O)c2cc(C#C[C@@H](C)O)cnc2O[C@H]1CN(C)C(=O)Cc1ccncc1	nt	nt	i	nt	nt	nt	nt
CN1CCC(N(C)S(=O)(=O)c2ccc(NC(=O)COc3ccc(Br)cc3Cl)cc2)CC1	i	63	i	i	nt	i	56	FLuc counter=72
COc1ccc(C2c3c(ncn(CCN4CCOCC4)c3=N)Oc3ccc4ccccc4c32)cc1OC (stereo not drawn)	i	63.6	nt	i	i	i	i	FLuc counter=58.7
Cc1ccc(OCCNC(=O)c2cccc(S(=O)(=O)NCc3ccccc3)c2)cc1	i	60	i	i	nt	nt	77	FLuc counter=54
CC(=O)c1c(C)[nH]c(C(=O)Nc2cccc(S(=O)(=O)N3CCOCC3)c2)c1C	i	58.2	i	i	i	i	i	FLuc counter=87.2
CCC(=O)N[C@H]1CC[C@@H](CCn2cc(-c3cccc(OC)c3)nn2)O[C@@H]1CO	nt	nt	i	nt	nt	nt	nt
C=CCC[C@H](Cc1ccc(F)cc1)C(=O)OC[C@H](Cc1c[nH]c2ccccc12)NC(=O)[C@@H](CC=C)CC(=O)N[C@H](CO)Cc1ccccc1	i	84.5	i	91.5	i	i	i
CO[C@H]1CN(C)C(=O)c2ccc(NC(=O)C3CC3)cc2OC[C@@H](C)N(C(=O)C2CCOCC2)C[C@H]1C	nt	nt	i	nt	nt	nt	nt
C[C@@H]1CN([C@@H](C)CO)C(=O)Cc2cc(NS(=O)(=O)c3cn(C)cn3)ccc2O[C@H]1CN(C)CC1CCCCC1	nt	nt	i	nt	nt	nt	nt
Oc1ccc(CNc2ccc(F)cc2)c2cccnc12	i	85.5	nt	i	i	92.2	80.2	FLuc counter=i
Cc1cc(Nc2nc3ccccc3nc2Cl)n(-c2ccc([N+](=O)[O-])cc2)n1	i	96	nt	i	i	77	49	FLuc counter=51
S=C(Nc1ccc2nsnc2c1)NC1CCCCC1	i	i	i	i	i	i	nt
Cc1ccc(COc2ccc(/C=N/O)cc2)cc1	i	i	i	i	i	nt	nt
CN1C(=O)NC(c2ccccc2)(C(F)(F)F)S/C1=C(/C#N)c1nnc(N2CCOCC2)n1-c1ccccc1 (stereo not drawn)	i	50	i	i	i	i	i
Cc1[nH]c2ccccc2c1/C=N/NC(=O)c1cccs1	i	i	i	i	i	i	nt
COc1cc2c(cc1OC)CN(c1nc(CN3CCOCC3)nc3sc4c(c13)CCC(C)C4)CC2 (stereo not drawn)	i	64	i	i	i	i	i	FLuc counter=74
CS(=O)(=O)Nc1ccc2c(c1)[C@@H]1C[C@@H](CC(=O)NCc3cc(F)ccc3F)O[C@H](CO)[C@@H]1O2	nt	nt	i	nt	nt	nt	nt
CC(C)C(=O)N1CCN(c2ccc(NC(=O)c3ccc([N+](=O)[O-])o3)cc2)CC1	i	71.6	97.2	i	i	i	52.1	FLuc counter=i
CCOc1ccc(-c2csc(/C(C#N)=C\c3ccc(O)c([N+](=O)[O-])c3)n2)cc1	i	96	i	i	108	i	83	FLuc counter=52
C[C@H]1CN([C@@H](C)CO)C(=O)c2cc(C#CCN(C)C)cnc2O[C@@H]1CN(C)C(=O)NC1CCCC1	nt	nt	i	nt	nt	nt	nt
CN1CCN(c2ccc(NC(=O)c3ccc([N+](=O)[O-])o3)cc2Cl)CC1	i	64.4	82.2	89.7	i	i	49.8	FLuc counter=i
CC(=O)Nc1ccc(NS(=O)(=O)c2ccc(-c3cnc(C4CC4)o3)cc2)cc1	i	i	i	i	nt	nt	nt
CN(C)c1ccc(-c2ccc([C@H]3[C@@H]4C=CCC[C@@]4(C)C(=O)N3Cc3ccccc3)c(F)c2)cc1	i	i	i	i	i	i	nt
CCOC(=O)c1sc(NC(=O)CN2C(=O)c3cccc4cccc(c34)C2=O)nc1C	i	73	nt	i	i	i	i
C[C@H](CO)N1C[C@H](C)[C@H](CN(C)S(=O)(=O)c2ccc(Cl)cc2)Oc2ccc(NC(=O)Cc3ccccc3)cc2CC1=O	nt	nt	i	nt	nt	nt	nt
